Compound activity deposited in PubChem by several laboratories.
Mac1 fbg enh: increases human CD11b/CD18 adhesion to fibrinogen. hit rate 0.07% among 93,000. AID 1499. activation, % at 10 µM. K562 CD11b/CD18 adhesion to fibrinogen, ATPlite luminescence. P05107+P11215;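 active = 10 µM primary screen giving 50% or more activity, confirmed by 40% or more on retest at that dose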
FAK inh: inhibitors of human focal adhesion kinase; inhibition, %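 (tested at 7 µM)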; Q05397; biochemical FAK kinase activity assay; hit rate 0.84% among 97,000; in the data active = inhibition above about 19%
MMP13 inh: MMP13 (human) collagenase inhibition | P45452 | MMP-13 fTHP FRET cleavage, Mca fluorescence | inhibition, % at 4 µM | hit rate 0.07% among 65,000;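 active = inhibition above the mean of compound-free control plate wells plus 3 SD, cut at about 14% in these data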
CD11b adhes inh: CD11b/CD18-fibrinogen binding inhibition; hit rate 0.54% among 93,000; K562 CD11b/CD18 adhesion to fibrinogen, ATPlite luminescence; Mn2+ added to activate the integrin; P05107+P11215; AID 1497; inhibition, % at 10 µM;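 active = primary inhibition of 50% or more at 10 µM, then 40% or more on retest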
Each line names hits and unclear results; the compound was inactive in the other large screens. A selection: hits, their analogues and other compounds. The true share with any hit is near 1.1%.

Cc1cc(NCCCn2ccnc2)n2ncc(-c3ccccc3)c2n1	CD11b adhes inh 50
CCCCCCCCNc1ncnc2ccccc12	CD11b adhes inh 101 (no result: MMP13 inh)
CCN1C(=S)SC(=O)C1=C1C=C(C)N(Cc2ccco2)C(C)=C1	MMP13 inh 19 (no result: FAK inh)
COCc1nnc(NC(=O)c2sc3ccccc3c2Cl)s1	none
COCc1cc(C)nc(N2CCN(Cc3ccccc3)CC2)c1C#N	CD11b adhes inh 52 (no result: MMP13 inh)
O=C(Cc1csc(N2CCOCC2)n1)N/N=C/c1ccc(Cl)cc1Cl	CD11b adhes inh 55 (no result: MMP13 inh)
CCc1nnc(NC(=O)c2ccc(Cl)c(S(=O)(=O)N3CCc4ccccc43)c2)s1	CD11b adhes inh 86 (no result: MMP13 inh)
O=C(c1ccc(Br)o1)N1CCN=C1SCc1cccnc1	none
O=C(COc1ccccc1-c1ccccc1)NCc1cccc(Cl)c1	none (no result: FAK inh, MMP13 inh)
O=C(NCC(c1cccs1)N1CCOCC1)c1ccccc1NS(=O)(=O)c1ccc(Cl)c([N+](=O)[O-])c1 (stereo not drawn)	CD11b adhes inh 101 (no result: FAK inh, MMP13 inh)
C=CC[n+]1c(-c2ccc(OCC)cc2)csc1NNC(=O)Nc1ccccc1	CD11b adhes inh 86 (no result: MMP13 inh)
N#CC1=C(N)SC(N)=C(C#N)C1c1cccc(O)c1	none (no result: Mac1 fbg enh, MMP13 inh, CD11b adhes inh)
O=C(NCC(c1cccs1)N1CCOCC1)c1ccccc1NS(=O)(=O)c1ccc(Cl)cc1 (stereo not drawn)	CD11b adhes inh 79 (no result: FAK inh, MMP13 inh)
COc1ccc(C(=O)Nc2ccc(C(=O)Nc3nccs3)cc2)cc1[N+](=O)[O-]	none (no result: FAK inh, MMP13 inh)
Cc1nn(Cc2ccc(C(=O)NC(C)(C)C)o2)c(C)c1Br	CD11b adhes inh 74
Cc1ccc(C(=O)/C=C/Nc2cccc(O)c2)cc1	CD11b adhes inh 91 (no result: FAK inh)
O=C(Nc1nnc(C2CC2)s1)c1cc(-c2ccccc2)nn1-c1ccccc1	none (no result: FAK inh)
Cc1ccc(NC(=O)c2sc3nc[nH]c(=O)c3c2C)c(C)c1	none (no result: Mac1 fbg enh, MMP13 inh, CD11b adhes inh)
O=C(CSC1=NCCS1)Nc1ccnc2ccccc12	CD11b adhes inh 100 (no result: FAK inh)
Cc1nc2c3ccccc3[nH]c(=O)n2n1	none (no result: Mac1 fbg enh, CD11b adhes inh)
Cc1cccc(C2CC(c3ccc(Br)cc3)Nc3nc(N)nn32)c1 (stereo not drawn)	none (no result: MMP13 inh)
O=C1Nc2ccccc2C12OCCS2 (stereo not drawn)	none (no result: FAK inh)
Cc1ccc(OCCN2CCN(c3ncnc4sc(C)c(C)c34)CC2)cc1	CD11b adhes inh 97 (no result: MMP13 inh)
COCc1cc(C)nc(N2CCN(c3ccccc3)CC2)c1C#N	none (no result: FAK inh)
Cc1ccc(C)c(/C(O)=C2\C(=O)C(=O)N(CCCN(C)C)C2c2cccnc2)c1 (stereo not drawn)	none (no result: Mac1 fbg enh, FAK inh, CD11b adhes inh)
Clc1ccc(OCCN2CCN(c3ncnc4sccc34)CC2)cc1	CD11b adhes inh 99 (no result: FAK inh)
O=C(CCC1CCCC1)c1c(O)c2ccccc2oc1=O	CD11b adhes inh 88
CC1(C)CC(=O)C(C=NCC2CCN(C(=O)Nc3ccccc3)CC2)=C(O)C1	none (no result: Mac1 fbg enh, FAK inh, CD11b adhes inh)
O=C1CC(N2CCN(c3ccccc3)CC2)C(=O)N1CCc1ccccc1 (stereo not drawn)	none (no result: FAK inh)
O=C(NCC(c1cccs1)N1CCOCC1)c1ccccc1NS(=O)(=O)c1cc([N+](=O)[O-])ccc1Cl (stereo not drawn)	CD11b adhes inh 85 (no result: FAK inh, MMP13 inh)
CSC1=NCCN1C(=O)c1ccc(Br)o1	CD11b adhes inh 51
Cc1ccc(Cl)cc1N1CCN(C(=O)c2cc3c(=O)n(C)c4ccccc4c3n2C)CC1	CD11b adhes inh 86
C/C(=N\NC(=O)c1nn(C)cc1Br)c1cccc(NC(=O)C2CCCC2)c1	none (no result: MMP13 inh)
COc1cccc(CNCCc2c[nH]c3ccccc23)c1OCc1ccccc1	CD11b adhes inh 60 (no result: FAK inh, MMP13 inh)
COc1ccc(CCc2nc(-c3ccc(-n4cccc4)cc3)no2)cc1	CD11b adhes inh 62
O=C(NNC1=C(C(=O)C(F)(F)F)CCC1)c1ccc(Br)cc1	CD11b adhes inh 97 (no result: MMP13 inh)
CCOC(=O)N1CCC(Nc2nc3ccccc3nc2NS(=O)(=O)c2ccc(Cl)cc2)CC1	CD11b adhes inh 92
O=C(NCc1cccnc1)c1cc(S(=O)(=O)N2CCCCC2)ccc1Cl	none
CSCCC(NC(=O)c1cc([N+](=O)[O-])ccc1Cl)C(=O)O (stereo not drawn)	none (no result: FAK inh, MMP13 inh)
Cc1cccc(N2CCN(C(=O)c3cc4c(=O)n(C)c5ccccc5c4n3C)CC2)c1C	none
CCC(=O)NNc1ncnc2ccccc12	none (no result: FAK inh, MMP13 inh)
Cc1ccc(NC(=O)/C(=C\c2cccc([N+](=O)[O-])c2)NC(=O)c2cccs2)cc1	none (no result: Mac1 fbg enh, MMP13 inh, CD11b adhes inh)
COc1ccc(Nc2ncc(C(=O)N3CCN(Cc4ccccc4)CC3)c3ccccc23)cc1	none (no result: Mac1 fbg enh, MMP13 inh, CD11b adhes inh)
[O-][n+]1c2c(c3c4non(O)c4ccc31)CCCC2	CD11b adhes inh 96 (no result: MMP13 inh)
Cc1cc(OCC(=O)Nc2ccncc2)ccc1Br	CD11b adhes inh 77
O=C(Nc1nnc(C2CC2)s1)c1ccc(Cl)c(S(=O)(=O)N2CCc3ccccc3C2)c1	none (no result: FAK inh, MMP13 inh)
Clc1ccc(CN2CCN(c3ncnc4scc(-c5cccs5)c34)CC2)cc1	none (no result: MMP13 inh)
Cc1nnc(NC(=O)c2sc3ccccc3c2Cl)s1	CD11b adhes inh 70
